Some test systems named below: NCI-H226 lung; NCI-H322M lung; HOP-62 NSCLC; NCI-H460 lung; HOP-92 NSCLC; NCI-H522 lung; A549/ATCC NSCLC; 786-0 renal; COLO 205 colon; DU-145 prostate; K-562 leukemia; MALME-3M melanoma; MDA-MB-231 breast; RXF 393 renal; SF-268 CNS; SF-539 CNS; UACC-257 melanoma; M14 melanoma; SF-295 CNS.
Assay in all cases: NCI-60 one-dose screen, 48 h (100 = growth as untreated, 0 = no growth, -100 = all killed)
Holding throughout (settings): 10 µM unless noted

The panel holds about 83,000 compounds, 20% with a hit somewhere; the sample as a whole holds those more often.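 Method: cells in 96-well plates; compound added at one concentration; 48 h incubation; percent growth measured; values under 10 scored active.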 Values without a mark were called inactive. Calls of active or inactive are those of the source.

Take `COc1cc(C(=O)/C=C/c2cc(-c3ccc4c(c3)OCO4)n[nH]2)cc(OC)c1OC`: the growth is 38.1% in the assay on NCI-H226 lung; 19.3% with NCI-H322M lung; -22.7% (active) in the assay with HOP-62 NSCLC; -55.2% (active) in the assay on NCI-H460 lung; 73% in the assay on HOP-92 NSCLC; 17.4% in the assay on NCI-H522 lung. Besides, the growth was 28.8% with A549/ATCC NSCLC; 12.8% with 786-0 renal; 32.3% in the assay on COLO 205 colon; 0.359% (active) in the assay with DU-145 prostate; -17% (active) with K-562 leukemia; 68.5% in the assay on MALME-3M melanoma. Further, the growth was 30.6% in the assay on MDA-MB-231 breast; 1.1% (active) with RXF 393 renal; -8.16% (active) with SF-268 CNS; -51.9% (active) in the assay with SF-539 CNS; 76.5% in the assay on UACC-257 melanoma; 81.4% with M14 melanoma.

For the compound `Nc1c(C(=O)Nc2cccc(Cl)c2)sc2ncc(Cl)cc12`, the growth is 75.7% in the assay on NCI-H226 lung; 73% in the assay with HOP-62 NSCLC; 13.8% with NCI-H460 lung; 91.9% with HOP-92 NSCLC; 97.4% in the assay with NCI-H522 lung; 43.4% in the assay with A549/ATCC NSCLC. Moreover, the growth in the assay on 786-0 renal was 85.4%; with COLO 205 colon, 79.6%; in the assay on DU-145 prostate it was 56.7%; in the assay with K-562 leukemia it was 80.6%; in the assay with MALME-3M melanoma, 69.8%; in the assay on MDA-MB-231 breast it was 83.7%. Further, the growth in the assay on RXF 393 renal was 83.5%; in the assay on SF-268 CNS, 63.5%; in the assay on SF-539 CNS, 60.8%; with UACC-257 melanoma, 100%; in the assay with M14 melanoma, 88.2%.

Consider `Cc1cccc2c1NC(=O)[C@@]21[C@H](C(=O)c2ccccc2)[C@]2(C(=O)Nc3ccccc32)[C@H]2CCCN21`, for which the growth with NCI-H226 lung is 13% [100 µM]; with NCI-H322M lung, 48.8% [100 µM]; in the assay with HOP-62 NSCLC, 4.33% [100 µM] (active); with NCI-H460 lung, 12.3% [100 µM]; in the assay with HOP-92 NSCLC, -25.2% [100 µM] (active); with NCI-H522 lung, 17% [100 µM]. Also, the growth in the assay with A549/ATCC NSCLC is 15% [100 µM]; with 786-0 renal it was 15.3% [100 µM]; in the assay on COLO 205 colon, 33.1% [100 µM]; with DU-145 prostate, 40% [100 µM]; with K-562 leukemia, 30.4% [100 µM]; in the assay on MDA-MB-231 breast, 14.5% [100 µM]. For the same compound, the growth is -23.9% [100 µM] (active) in the assay with RXF 393 renal; 34.3% [100 µM] in the assay on SF-268 CNS; 23.7% [100 µM] with SF-295 CNS; 6.13% [100 µM] (active) in the assay on SF-539 CNS; 46.1% [100 µM] in the assay with M14 melanoma.

Take `Brc1ccc(Cn2nnnc2-c2ccn(-c3ccccc3)n2)cc1`: the growth with NCI-H226 lung is 62.8%; in the assay with NCI-H322M lung, 76.8%; in the assay on HOP-62 NSCLC, 74.3%; with NCI-H460 lung, 73.8%; in the assay on HOP-92 NSCLC, 63.8%; with NCI-H522 lung, -1.66% (active). The growth in the assay on A549/ATCC NSCLC was 67.8%; with 786-0 renal, 82.8%; with COLO 205 colon, 96.6%; in the assay with DU-145 prostate it was 85.8%; in the assay with K-562 leukemia, 46.2%; with MALME-3M melanoma it was 103%. Moreover, the growth is 73.5% in the assay on MDA-MB-231 breast; 87.1% with RXF 393 renal; 73.2% with SF-268 CNS; 50.5% in the assay on SF-295 CNS; 80.8% in the assay with SF-539 CNS; 28.8% in the assay with UACC-257 melanoma. In the assay on M14 melanoma, the growth is 83.4%.

In the case of `COc1ccc(C(=O)/C=C/c2cc(-c3cc(OC)c(OC)c(OC)c3)n[nH]2)cc1OC`, the growth was 20.8% in the assay with NCI-H226 lung; -42.4% (active) in the assay on NCI-H322M lung; -56.6% (active) in the assay on HOP-62 NSCLC; -17.4% (active) in the assay with NCI-H460 lung; 42.8% in the assay with HOP-92 NSCLC; -78.5% (active) in the assay on NCI-H522 lung. Also, the growth in the assay on A549/ATCC NSCLC is 31.3%; in the assay on 786-0 renal it was -34.7% (active); in the assay with COLO 205 colon, -65.7% (active); in the assay on DU-145 prostate, 1.8% (active); in the assay on K-562 leukemia, 3.36% (active); in the assay with MALME-3M melanoma, -75.5% (active). In addition, the growth with MDA-MB-231 breast is -4.03% (active); with RXF 393 renal it was -78.8% (active); in the assay on SF-268 CNS it was -20.1% (active); with SF-539 CNS it was -96.2% (active); in the assay with UACC-257 melanoma it was 24.6%; with M14 melanoma, -7.08% (active).

For the compound `Nc1c(C(=O)Nc2cccc3ccccc23)sc2nc3c(cc12)CCCC3`, the growth in the assay on NCI-H226 lung was 63.1%; in the assay on NCI-H322M lung, 51.7%; with HOP-62 NSCLC it was 29.9%; in the assay with NCI-H460 lung, 16.4%; in the assay on HOP-92 NSCLC, 44%; in the assay with NCI-H522 lung, 11.7%. Further, the growth with A549/ATCC NSCLC is 17.8%; in the assay on 786-0 renal, 34.7%; in the assay with COLO 205 colon it was -3.36% (active); with DU-145 prostate, 19.3%; in the assay on K-562 leukemia, 9.59% (active); in the assay with MALME-3M melanoma, 78%. Further, the growth in the assay on MDA-MB-231 breast is 33.2%; in the assay on RXF 393 renal it was 27.4%; in the assay with SF-268 CNS, 50.1%; in the assay on SF-295 CNS, 14.6%; in the assay on SF-539 CNS, 8.91% (active); in the assay on M14 melanoma it was 7.77% (active).

With `CCOC(=O)N1CCN(CCCCOc2ccc(C(C)(C)CC)cc2)CC1`, the growth with NCI-H226 lung is 88.5%; in the assay with NCI-H322M lung, 113%; in the assay with HOP-62 NSCLC, 100%; with NCI-H460 lung, 105%; in the assay on HOP-92 NSCLC it was 86.3%; with NCI-H522 lung, 77.8%. The growth in the assay with A549/ATCC NSCLC was 95.7%; with 786-0 renal, 99.7%; in the assay on COLO 205 colon it was 105%; in the assay with DU-145 prostate, 104%; with K-562 leukemia, 68.1%; with MALME-3M melanoma, 92.3%. For the same compound, the growth was 102% in the assay on MDA-MB-231 breast; 111% in the assay on RXF 393 renal; 105% in the assay on SF-268 CNS; 98.4% in the assay with SF-295 CNS; 104% with SF-539 CNS; 94% in the assay with UACC-257 melanoma. The growth with M14 melanoma is 87.9%.

Turning to `O=C(NO)c1ccc(Cn2c(=O)n(-c3ccccc3)c(=O)c3ccccc32)cc1`, the growth in the assay on NCI-H226 lung was 41.3%; with NCI-H322M lung, 38.8%; with HOP-62 NSCLC, 29.3%; with NCI-H460 lung it was 39%; in the assay with HOP-92 NSCLC it was 48.4%; in the assay with NCI-H522 lung, -21.7% (active). Also, the growth is 37.7% in the assay with A549/ATCC NSCLC; 71% with 786-0 renal; -62.4% (active) in the assay with COLO 205 colon; 21.9% with DU-145 prostate; 3.42% (active) in the assay with K-562 leukemia; 55.1% in the assay on MDA-MB-231 breast. Further, the growth was -13.1% (active) in the assay on RXF 393 renal; 43.9% with SF-268 CNS; 13.6% in the assay on SF-295 CNS; -8.95% (active) in the assay on SF-539 CNS; 2.72% (active) with M14 melanoma.

As for `CC(C)=CCC/C(C)=C/CC/C(C)=C/CC/C(C)=C/CSC[C@H](NC(=O)CCCCCN1CCN(C)CC1)C(=O)NC1CCCCC1`, the growth with NCI-H226 lung was 95.8%; in the assay with NCI-H322M lung, 89.8%; in the assay with HOP-62 NSCLC, 85.6%; in the assay on NCI-H460 lung it was -7.73% (active); with HOP-92 NSCLC, 76.4%; in the assay on NCI-H522 lung it was 85%. Moreover, the growth was 71.7% with A549/ATCC NSCLC; 83.7% in the assay on 786-0 renal; 8.86% (active) with COLO 205 colon; 64.3% with DU-145 prostate; -27.2% (active) in the assay with K-562 leukemia; 71.2% in the assay with MALME-3M melanoma. Further, the growth with MDA-MB-231 breast was -81.3% (active); with RXF 393 renal it was 75.1%; in the assay with SF-268 CNS, 84.8%; in the assay with SF-539 CNS it was 85.7%; in the assay on UACC-257 melanoma, 105%; in the assay with M14 melanoma it was 35.1%.

For the compound `COc1cccc(-c2nn(-c3ccccc3)cc2-c2ccnc(NCCCNS(=O)(=O)c3ccccc3)c2)c1`, the growth in the assay with NCI-H226 lung was 35.1%; in the assay with NCI-H322M lung, 59.3%; in the assay with HOP-62 NSCLC, 64.3%; in the assay on NCI-H460 lung it was 31.8%; with HOP-92 NSCLC, 18.9%; in the assay on NCI-H522 lung it was 31.1%. In addition, the growth in the assay on A549/ATCC NSCLC is 35.8%; in the assay on 786-0 renal, 43.2%; in the assay with COLO 205 colon, 17.1%; in the assay on DU-145 prostate, 52%; in the assay on K-562 leukemia it was 9.59% (active); in the assay with MALME-3M melanoma, 68.7%. In addition, the growth is 20.6% in the assay on MDA-MB-231 breast; 36.4% in the assay on RXF 393 renal; 47.1% in the assay with SF-268 CNS; 16.8% in the assay with SF-295 CNS; 57.5% in the assay with SF-539 CNS; 29.9% with M14 melanoma.

On to `O=C1C=Cc2ncccc2C1=O`, for which the growth in the assay on NCI-H226 lung was 81.8%; in the assay with NCI-H322M lung it was 97.7%; with HOP-62 NSCLC, 99.7%; in the assay on NCI-H460 lung, 111%; with HOP-92 NSCLC it was 97%; in the assay with NCI-H522 lung it was 88.8%. Also, the growth with A549/ATCC NSCLC was 105%; with 786-0 renal, 103%; in the assay on COLO 205 colon, 54%; in the assay on DU-145 prostate, 78.9%; with K-562 leukemia, 0.688% (active); in the assay on MALME-3M melanoma it was 89.9%. Also, the growth in the assay with RXF 393 renal is 106%; in the assay with SF-268 CNS, 97%; in the assay on SF-295 CNS, 102%; in the assay with SF-539 CNS, 86.3%; with UACC-257 melanoma, 88.1%; with M14 melanoma, 95.5%.

(Values after PubChem BioAssay (NCI).)
